# According to paper PMC4081100, “A DNA-binding-site landscape and regulatory network analysis for NAC transcription factors in Arabidopsis thaliana”:
# Assays:
# Assay in all cases: universal protein binding microarray (PBM); transcription factors of Arabidopsis thaliana; high values mean tight binding
# Settings in all cases: protein: recombinant; tags: GST; chain copies: 2; dsDNA, one strand shown
# [1] = molecular target: T1, GST-ANAC092(1-176) (Arabidopsis thaliana, UniProt Q9FKA0 1-176)
# T1 sequence: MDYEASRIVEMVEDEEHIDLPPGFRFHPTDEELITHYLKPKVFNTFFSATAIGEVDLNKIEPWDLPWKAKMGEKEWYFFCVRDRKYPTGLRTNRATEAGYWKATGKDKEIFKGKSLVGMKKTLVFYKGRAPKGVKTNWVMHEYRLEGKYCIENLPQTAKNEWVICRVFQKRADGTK
# Outline: (§1)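 Binding is expressed as the normalised enrichment score (E-score). Proteins carrying a GST tag, whether NAC-domain, full-length or DNA-binding-domain forms, were induced in cells, and zinc acetate was added for zinc-finger proteins. After purification on glutathione–Sepharose 4B and quantification by A280 or anti-GST western blot, each was applied in duplicate at 200 to 500 nM final to custom all-10-mer Agilent 4 × 180K arrays made double-stranded by primer extension. Gapped and ungapped 8-mers were scored.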
# [2] = molecular target: GST-NTL6(1-168) (Arabidopsis thaliana, UniProt Q9SCK6 1-168)
# Outline: as §1
# [3] = molecular target: T2, GST-ANAC019 NAC domain (Arabidopsis thaliana, UniProt Q9C932 14-162)
# T2 sequence: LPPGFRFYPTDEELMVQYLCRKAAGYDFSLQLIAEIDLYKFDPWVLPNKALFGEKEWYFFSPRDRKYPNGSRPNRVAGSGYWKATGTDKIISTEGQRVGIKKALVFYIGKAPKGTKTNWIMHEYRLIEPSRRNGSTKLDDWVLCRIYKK
# Outline: as §1
# [4] = molecular target: T3, GST-ANAC055(1-171) (Arabidopsis thaliana, UniProt Q9LDY8 1-171)
# T3 sequence: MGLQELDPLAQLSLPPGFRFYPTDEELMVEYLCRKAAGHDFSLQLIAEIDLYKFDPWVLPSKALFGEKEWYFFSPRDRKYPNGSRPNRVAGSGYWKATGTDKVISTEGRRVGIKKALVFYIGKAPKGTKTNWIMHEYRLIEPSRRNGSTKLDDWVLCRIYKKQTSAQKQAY
# Outline: as §1
# [5] = molecular target: T4, GST-ATAF1 NAC domain (Arabidopsis thaliana, UniProt Q39013 7-158)
# T4 sequence: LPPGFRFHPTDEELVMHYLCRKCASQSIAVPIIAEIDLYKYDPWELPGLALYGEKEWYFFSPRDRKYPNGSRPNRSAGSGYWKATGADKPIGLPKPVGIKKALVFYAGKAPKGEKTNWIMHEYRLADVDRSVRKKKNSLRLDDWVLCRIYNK
# Outline: as §1
# [6] = molecular target: T5, GST-ANAC092(1-285) full length (Arabidopsis thaliana, UniProt Q9FKA0 1-285)
# T5 sequence: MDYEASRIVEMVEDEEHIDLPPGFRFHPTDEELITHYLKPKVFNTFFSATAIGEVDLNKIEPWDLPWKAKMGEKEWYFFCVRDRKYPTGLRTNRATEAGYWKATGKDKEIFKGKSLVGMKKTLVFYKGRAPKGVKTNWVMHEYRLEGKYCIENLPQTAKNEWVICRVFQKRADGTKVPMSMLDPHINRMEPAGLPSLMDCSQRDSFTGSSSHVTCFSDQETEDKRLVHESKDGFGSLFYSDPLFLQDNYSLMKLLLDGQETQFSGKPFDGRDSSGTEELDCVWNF
# Outline: as §1
# [7] = molecular target: T6, GST-NAP(1-166) (Arabidopsis thaliana, UniProt O49255 1-166)
# T6 sequence: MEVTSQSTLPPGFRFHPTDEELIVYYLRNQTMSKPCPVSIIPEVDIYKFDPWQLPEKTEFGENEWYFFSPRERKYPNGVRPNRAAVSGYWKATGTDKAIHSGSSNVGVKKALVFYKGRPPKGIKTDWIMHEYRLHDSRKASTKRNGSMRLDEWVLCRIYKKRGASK
# Outline: as §1
# [8] = molecular target: T7, GST-NST2(1-184) (Arabidopsis thaliana, UniProt Q9M274 1-184)
# T7 sequence: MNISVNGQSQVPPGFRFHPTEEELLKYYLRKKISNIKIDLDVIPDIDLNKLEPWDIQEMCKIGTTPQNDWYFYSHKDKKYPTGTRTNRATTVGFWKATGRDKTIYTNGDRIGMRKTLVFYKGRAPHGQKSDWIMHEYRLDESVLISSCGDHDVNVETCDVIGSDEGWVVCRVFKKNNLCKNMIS
# Outline: as §1
# [9] = molecular target: T8, GST-SND1(1-203) (Arabidopsis thaliana, UniProt Q9LPI7 1-203)
# T8 sequence: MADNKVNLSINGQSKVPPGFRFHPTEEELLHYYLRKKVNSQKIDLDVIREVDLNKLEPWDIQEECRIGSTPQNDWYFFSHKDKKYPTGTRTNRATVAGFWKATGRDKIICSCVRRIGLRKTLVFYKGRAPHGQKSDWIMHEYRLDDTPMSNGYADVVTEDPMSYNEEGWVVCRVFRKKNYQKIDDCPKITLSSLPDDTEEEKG
# Outline: as §1
# [10] = molecular target: T9, GST-VND3 NAC domain (Arabidopsis thaliana, UniProt Q9FH59 12-162)
# T9 sequence: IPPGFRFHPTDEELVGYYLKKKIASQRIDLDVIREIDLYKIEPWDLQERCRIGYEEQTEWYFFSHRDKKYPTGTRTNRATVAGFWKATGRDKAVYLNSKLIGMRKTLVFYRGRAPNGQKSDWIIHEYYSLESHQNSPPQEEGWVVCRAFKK
# Outline: as §1
# [11] = molecular target: T10, GST-VND7 NAC domain (Arabidopsis thaliana, UniProt Q9C8W9 9-158)
# T10 sequence: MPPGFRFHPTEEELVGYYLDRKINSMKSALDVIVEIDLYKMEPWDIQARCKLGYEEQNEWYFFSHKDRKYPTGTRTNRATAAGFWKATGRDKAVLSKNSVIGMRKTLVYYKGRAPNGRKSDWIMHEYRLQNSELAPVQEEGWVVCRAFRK
# Outline: as §1
# [12] = molecular target: T11, GST-NTL8 NAC domain (Arabidopsis thaliana, UniProt Q9XIN7 14-156)
# T11 sequence: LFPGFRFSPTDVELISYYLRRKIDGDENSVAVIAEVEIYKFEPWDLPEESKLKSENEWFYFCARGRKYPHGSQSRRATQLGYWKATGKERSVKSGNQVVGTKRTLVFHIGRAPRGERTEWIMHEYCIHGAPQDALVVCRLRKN
# Outline: as §1
# GST-NTL6(1-168), sequence (Q9SCK6 1-168): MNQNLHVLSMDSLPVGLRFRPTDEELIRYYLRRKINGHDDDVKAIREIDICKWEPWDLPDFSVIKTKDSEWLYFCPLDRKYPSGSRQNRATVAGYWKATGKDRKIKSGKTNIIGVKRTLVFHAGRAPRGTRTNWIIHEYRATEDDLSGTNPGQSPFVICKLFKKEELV
sequence,measurement,setting,value
GTACGTTA,binding signal,[1],0.42 E-score
same,binding signal,[2],0.0779 E-score
same,binding signal,[3],0.0888 E-score
same,binding signal,[4],0.226 E-score
same,binding signal,[5],0.325 E-score
same,binding signal,[6],0.426 E-score
same,binding signal,[7],0.173 E-score
same,binding signal,[8],0.316 E-score
same,binding signal,[9],0.415 E-score
same,binding signal,[10],0.253 E-score
same,binding signal,[11],0.148 E-score
CACGGAAG,binding signal,[1],0.372 E-score
same,binding signal,[2],0.0727 E-score
same,binding signal,[3],0.471 E-score
same,binding signal,[4],0.435 E-score
same,binding signal,[5],0.343 E-score
same,binding signal,[6],0.403 E-score
same,binding signal,[7],0.367 E-score
same,binding signal,[8],0.12 E-score
same,binding signal,[12],0.129 E-score
same,binding signal,[9],0.164 E-score
same,binding signal,[10],0.435 E-score
same,binding signal,[11],0.428 E-score
GAACACGC,binding signal,[1],0.382 E-score
same,binding signal,[2],0.0566 E-score
same,binding signal,[3],0.289 E-score
same,binding signal,[4],0.237 E-score
same,binding signal,[5],0.19 E-score
same,binding signal,[6],0.427 E-score
same,binding signal,[7],0.248 E-score
same,binding signal,[8],0.205 E-score
same,binding signal,[9],0.158 E-score
same,binding signal,[10],0.138 E-score
same,binding signal,[11],0.174 E-score
AAGCAAAG,binding signal,[1],0.302 E-score
same,binding signal,[2],0.342 E-score
same,binding signal,[3],0.176 E-score
same,binding signal,[4],0.125 E-score
same,binding signal,[5],0.0761 E-score
same,binding signal,[6],0.369 E-score
same,binding signal,[7],0.11 E-score
same,binding signal,[8],0.278 E-score
same,binding signal,[12],0.222 E-score
same,binding signal,[9],0.403 E-score
same,binding signal,[10],0.198 E-score
same,binding signal,[11],0.25 E-score
ATACGCAA,binding signal,[1],0.485 E-score
same,binding signal,[2],0.0867 E-score
same,binding signal,[3],0.429 E-score
same,binding signal,[4],0.397 E-score
same,binding signal,[5],0.336 E-score
same,binding signal,[6],0.487 E-score
same,binding signal,[7],0.459 E-score
same,binding signal,[8],0.406 E-score
same,binding signal,[12],0.172 E-score
same,binding signal,[9],0.462 E-score
same,binding signal,[10],0.435 E-score
same,binding signal,[11],0.433 E-score
ATACGTAA,binding signal,[1],0.462 E-score
same,binding signal,[2],0.175 E-score
same,binding signal,[3],0.476 E-score
same,binding signal,[4],0.451 E-score
same,binding signal,[5],0.407 E-score
same,binding signal,[6],0.45 E-score
same,binding signal,[7],0.461 E-score
same,binding signal,[8],0.331 E-score
same,binding signal,[9],0.393 E-score
same,binding signal,[10],0.462 E-score
same,binding signal,[11],0.458 E-score
CACGTTAA,binding signal,[1],0.429 E-score
same,binding signal,[2],0.0985 E-score
same,binding signal,[3],0.125 E-score
same,binding signal,[4],0.243 E-score
same,binding signal,[5],0.219 E-score
same,binding signal,[6],0.442 E-score
same,binding signal,[7],0.129 E-score
same,binding signal,[8],0.301 E-score
same,binding signal,[9],0.377 E-score
same,binding signal,[10],0.184 E-score
same,binding signal,[11],0.156 E-score
